# Results from the supplement of paper PMC8728848.
# Only a selection was taken, and the strongest signals are over-represented in it overall.
# B1: Gal 3C (Homo sapiens), P17931 (protein)
# chain: YGAPAGPLIVPYNLPLPGGVVPRMLITILGTVKPNANRIALDFQRGNDVAFHFNPRFNENNRRVIVCNTKLDNNWGREERQSVFPFESGKPFKIQVLVEPDHFKVAVNDAHLLQYNHRVKKLNEISKLGISGDIDLTSASYTMI
# How the values were obtained:
# Test in all cases: glycan array binding signal (z-score within array); higher = stronger binding
# Settings in all cases: glycan notation: IUPAC condensed, linker removed
# [1] = molecular target: Fuc(a1-2)Gal(b1-3)GlcNAc(b1-3)[Fuc(a1-2)Gal(b1-3)GlcNAc(b1-6)]GalNAc
# In short: (§1)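 Glycan array data were curated from 3228 arrays in the Consortium for Functional Glycomics database and kept only where the protein sequence was available. Glycan names were converted to IUPAC-condensed notation, and columns mapping to the same glycan were averaged. The binding signal is a within-array Z-score, averaged across arrays of the same protein sequence at different concentrations or buffers and across linkers. Negative Z-scores can be read as non-binding.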
# [2] = molecular target: Fuc(a1-2)Gal(b1-4)GlcNAc(b1-3)Gal(b1-4)GlcNAc
# In short: as §1
# [3] = molecular target: Fuc(a1-2)[Gal(a1-3)]Gal(b1-4)Glc
# In short: as §1
# [4] = molecular target: Fuc(a1-2)[Gal(a1-3)]Gal(b1-4)[Fuc(a1-3)]GlcNAc
# In short: as §1
# [5] = molecular target: Fuc(a1-2)[GalNAc(a1-3)]Gal(b1-3)GlcNAc(b1-6)GalNAc
# In short: as §1
# [6] = molecular target: Fuc(a1-2)[GalNAc(a1-3)]Gal(b1-4)Glc
# In short: as §1
# [7] = molecular target: Gal(a1-3)Gal(b1-4)[Fuc(a1-3)]GlcNAc
# In short: as §1
# Gal(a1-4)GlcNAc = molecular target: Gal(a1-4)GlcNAc
# In short: as §1
# Gal(a1-6)Glc = molecular target: Gal(a1-6)Glc
# In short: as §1
# [8] = molecular target: Gal(b1-3)GlcNAc(a1-6)Gal(b1-4)GlcNAc
# In short: as §1
# [9] = molecular target: Gal(b1-3)GlcNAc(b1-3)Gal(b1-3)GlcNAc
# In short: as §1
# [10] = molecular target: Gal(b1-3)GlcNAc(b1-3)Gal(b1-4)GlcNAc(b1-3)Gal(b1-4)GlcNAc(b1-2)[Gal(b1-3)GlcNAc(b1-3)Gal(b1-4)GlcNAc(b1-3)Gal(b1-4)GlcNAc(b1-6)]Man(a1-6)[Gal(b1-3)GlcNAc(b1-3)Gal(b1-4)GlcNAc(b1-3)Gal(b1-4)GlcNAc(b1-2)Man(a1-3)]Man(b1-4)GlcNAc(b1-4)[Fuc(a1-6)]GlcNAc
# In short: as §1
# Gal(b1-3)GlcNAc6S = molecular target: Gal(b1-3)GlcNAc6S
# In short: as §1
# [11] = molecular target: Gal(b1-4)GlcNAc(b1-2)[Gal(b1-4)GlcNAc(b1-6)]Man(a1-6)[Gal(b1-4)GlcNAc(b1-2)Man(a1-3)]Man(b1-4)GlcNAc(b1-4)GlcNAc
# In short: as §1
# [12] = molecular target: Gal(b1-4)GlcNAc(b1-3)Gal(b1-4)GlcNAc(b1-3)Gal(b1-4)GlcNAc(b1-2)Man(a1-3)[Gal(b1-4)GlcNAc(b1-3)Gal(b1-4)GlcNAc(b1-3)Gal(b1-4)GlcNAc(b1-2)Man(a1-6)]Man(b1-4)GlcNAc(b1-4)[Fuc(a1-6)]GlcNAc
# In short: as §1
# [13] = molecular target: Gal(b1-4)GlcNAc(b1-3)Gal(b1-4)GlcNAc(b1-3)Gal(b1-4)GlcNAc(b1-2)[Gal(b1-4)GlcNAc(b1-3)Gal(b1-4)GlcNAc(b1-3)Gal(b1-4)GlcNAc(b1-6)]Man(a1-6)[Gal(b1-4)GlcNAc(b1-3)Gal(b1-4)GlcNAc(b1-3)Gal(b1-4)GlcNAc(b1-2)Man(a1-3)]Man(b1-4)GlcNAc(b1-4)[Fuc(a1-6)]GlcNAc
# In short: as §1
# [14] = molecular target: Gal(b1-4)GlcNAc(b1-3)Gal(b1-4)GlcNAc(b1-3)Gal(b1-4)GlcNAc(b1-3)Gal(b1-4)GlcNAc(b1-2)Man(a1-3)[Gal(b1-4)GlcNAc(b1-3)Gal(b1-4)GlcNAc(b1-3)Gal(b1-4)GlcNAc(b1-3)Gal(b1-4)GlcNAc(b1-2)Man(a1-6)]Man(b1-4)GlcNAc(b1-4)GlcNAc
# In short: as §1
# [15] = molecular target: Gal(b1-4)GlcNAc(b1-3)Gal(b1-4)GlcNAc(b1-3)Gal(b1-4)GlcNAc(b1-3)Gal(b1-4)GlcNAc(b1-2)Man(a1-3)[Gal(b1-4)GlcNAc(b1-3)Gal(b1-4)GlcNAc(b1-3)Gal(b1-4)GlcNAc(b1-3)Gal(b1-4)GlcNAc(b1-2)Man(a1-6)]Man(b1-4)GlcNAc(b1-4)[Fuc(a1-6)]GlcNAc
# In short: as §1
# [16] = molecular target: Gal(b1-4)GlcNAc(b1-3)Gal(b1-4)GlcNAc(b1-3)Gal(b1-4)GlcNAc(b1-3)Gal(b1-4)GlcNAc(b1-2)[Gal(b1-4)GlcNAc(b1-3)Gal(b1-4)GlcNAc(b1-3)Gal(b1-4)GlcNAc(b1-3)Gal(b1-4)GlcNAc(b1-6)]Man(a1-6)[Gal(b1-4)GlcNAc(b1-3)Gal(b1-4)GlcNAc(b1-3)Gal(b1-4)GlcNAc(b1-3)Gal(b1-4)GlcNAc(b1-2)Man(a1-3)]Man(b1-4)GlcNAc(b1-4)[Fuc(a1-6)]GlcNAc
# In short: as §1
# [17] = molecular target: Gal(b1-4)GlcNAc(b1-3)Gal(b1-4)GlcNAc(b1-3)Gal(b1-4)GlcNAc(b1-3)Gal(b1-4)GlcNAc(b1-3)Gal(b1-4)GlcNAc(b1-2)Man(a1-3)[Gal(b1-4)GlcNAc(b1-3)Gal(b1-4)GlcNAc(b1-3)Gal(b1-4)GlcNAc(b1-3)Gal(b1-4)GlcNAc(b1-3)Gal(b1-4)GlcNAc(b1-2)Man(a1-6)]Man(b1-4)GlcNAc(b1-4)GlcNAc
# In short: as §1
# [18] = molecular target: Gal(b1-4)GlcNAc(b1-3)Gal(b1-4)GlcNAc(b1-3)Gal(b1-4)GlcNAc(b1-3)Gal(b1-4)GlcNAc(b1-3)Gal(b1-4)GlcNAc(b1-2)Man(a1-3)[Gal(b1-4)GlcNAc(b1-3)Gal(b1-4)GlcNAc(b1-3)Gal(b1-4)GlcNAc(b1-3)Gal(b1-4)GlcNAc(b1-3)Gal(b1-4)GlcNAc(b1-2)Man(a1-6)]Man(b1-4)GlcNAc(b1-4)[Fuc(a1-6)]GlcNAc
# In short: as §1
# [19] = molecular target: Gal(b1-4)GlcNAc(b1-3)Gal(b1-4)GlcNAc(b1-3)Gal(b1-4)GlcNAc(b1-3)Gal(b1-4)GlcNAc(b1-3)Gal(b1-4)GlcNAc(b1-2)[Gal(b1-4)GlcNAc(b1-3)Gal(b1-4)GlcNAc(b1-3)Gal(b1-4)GlcNAc(b1-3)Gal(b1-4)GlcNAc(b1-3)Gal(b1-4)GlcNAc(b1-6)]Man(a1-6)[Gal(b1-4)GlcNAc(b1-3)Gal(b1-4)GlcNAc(b1-3)Gal(b1-4)GlcNAc(b1-3)Gal(b1-4)GlcNAc(b1-3)Gal(b1-4)GlcNAc(b1-2)Man(a1-3)]Man(b1-4)GlcNAc(b1-4)[Fuc(a1-6)]GlcNAc
# In short: as §1
# [20] = molecular target: Gal(b1-4)GlcNAc(b1-3)Gal(b1-4)GlcNAc(b1-3)Gal(b1-4)GlcNAc(b1-3)Gal(b1-4)GlcNAc(b1-3)Gal(b1-4)GlcNAc(b1-3)Gal(b1-4)GlcNAc(b1-2)Man(a1-3)[Gal(b1-4)GlcNAc(b1-3)Gal(b1-4)GlcNAc(b1-3)Gal(b1-4)GlcNAc(b1-3)Gal(b1-4)GlcNAc(b1-3)Gal(b1-4)GlcNAc(b1-3)Gal(b1-4)GlcNAc(b1-2)Man(a1-6)]Man(b1-4)GlcNAc(b1-4)GlcNAc
# In short: as §1
# [21] = molecular target: Gal(b1-4)GlcNAc(b1-6)[Gal(b1-4)GlcNAc(b1-3)]GalNAc
# In short: as §1
# Gal3S(b1-3)GalNAc = molecular target: Gal3S(b1-3)GalNAc
# In short: as §1
# Gal3S4S(b1-4)GlcNAc = molecular target: Gal3S4S(b1-4)GlcNAc
# In short: as §1
# Gal3S6S(b1-4)GlcNAc = molecular target: Gal3S6S(b1-4)GlcNAc
# In short: as §1
# [22] = molecular target: GalNAc(b1-4)GlcNAc(b1-2)Man
# In short: as §1
# [23] = molecular target: GlcNAc(a1-4)Gal(b1-4)GlcNAc(b1-3)Gal(b1-4)GlcNAc
# In short: as §1
# [24] = molecular target: GlcNAc(b1-2)Man(a1-3)[GlcNAc(b1-2)Man(a1-6)]Man(b1-4)GlcNAc(b1-4)GlcNAc
# In short: as §1
binder,measurement,setting,value
B1,glycan array binding signal (z-score),[1],-0.212
same,glycan array binding signal (z-score),[2],1.07
same,glycan array binding signal (z-score),[3],-0.106
same,glycan array binding signal (z-score),[4],-0.196
same,glycan array binding signal (z-score),[5],-0.229
same,glycan array binding signal (z-score),[6],-0.117
same,glycan array binding signal (z-score),[7],-0.259
same,glycan array binding signal (z-score),Gal(a1-4)GlcNAc,-0.295
same,glycan array binding signal (z-score),Gal(a1-6)Glc,-0.222
same,glycan array binding signal (z-score),[8],-0.269
same,glycan array binding signal (z-score),[9],-0.068
same,glycan array binding signal (z-score),[10],1.95
same,glycan array binding signal (z-score),Gal(b1-3)GlcNAc6S,-0.277
same,glycan array binding signal (z-score),[11],-0.222
same,glycan array binding signal (z-score),[12],4.24
same,glycan array binding signal (z-score),[13],4.41
same,glycan array binding signal (z-score),[14],5.03
same,glycan array binding signal (z-score),[15],4.24
same,glycan array binding signal (z-score),[16],4.44
same,glycan array binding signal (z-score),[17],4.06
same,glycan array binding signal (z-score),[18],6.46
same,glycan array binding signal (z-score),[19],6.39
same,glycan array binding signal (z-score),[20],4.39
same,glycan array binding signal (z-score),[21],-0.244
same,glycan array binding signal (z-score),Gal3S(b1-3)GalNAc,-0.289
same,glycan array binding signal (z-score),Gal3S4S(b1-4)GlcNAc,-0.291
same,glycan array binding signal (z-score),Gal3S6S(b1-4)GlcNAc,-0.289
same,glycan array binding signal (z-score),[22],-0.274
same,glycan array binding signal (z-score),[23],-0.2
same,glycan array binding signal (z-score),[24],-0.279
